Experimental data as given in PubChem BioAssay (EPA / NIEHS).
Inconclusive results are not listed. Some structures have more than one record in an assay (separate samples or runs), and their calls can disagree. Activity calls are given as the source filed them. Rule for the calls, unless noted: active = hit-call score of the fitted dose curve at least 0.9, where 1 is the maximum; inactive = score below 0.9.

Assays:
[1] = CCTE_Deisenroth_AIME_384WELL_CTox_Active: Cytotoxicity Assessment (CTOX) in CCTE's 384-well Estrogen Receptor Transactivation Assay with AIME metabolic competence (metabolism positive), Deisenroth Lab (AID 2284037; active = hit-call score of the fitted dose curve at least 0.9, where 1 is the maximum;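 note: chemicals first conditioned 2 h by alginate-bound induced rat liver S9 before cells; activity means signal loss indicating cell death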)
In short: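 Cytotoxicity in VM7Luc4E2 breast cells, 24 hour, measured as protease-substrate fluorescence loss, after 2-hour metabolic conditioning with induced rat hepatic S9 in alginate microspheres. Concentrations 0.002 - 200 uM, 10 points, bidirectional fitting.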

[2] = biological target: Estrogen receptor (Homo sapiens) (UniProt P03372); experiment: CCTE_Deisenroth_AIME_384WELL_LUC_Inactive: CCTE's 384-well Estrogen Receptor Transactivation Assay without AIME metabolic competence (ERTA luciferase; metabolism negative), Deisenroth Lab (AID 2284038; active = hit-call score of the fitted dose curve at least 0.9, where 1 is the maximum;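 note: VM7Luc4E2 breast cells given medium preincubated 2 h with S9-free microspheres; hits raise estrogen receptor luciferase signal so potencies reflect agonists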)
Sequence of Estrogen receptor (Homo sapiens) (P03372 whole entry, looked up): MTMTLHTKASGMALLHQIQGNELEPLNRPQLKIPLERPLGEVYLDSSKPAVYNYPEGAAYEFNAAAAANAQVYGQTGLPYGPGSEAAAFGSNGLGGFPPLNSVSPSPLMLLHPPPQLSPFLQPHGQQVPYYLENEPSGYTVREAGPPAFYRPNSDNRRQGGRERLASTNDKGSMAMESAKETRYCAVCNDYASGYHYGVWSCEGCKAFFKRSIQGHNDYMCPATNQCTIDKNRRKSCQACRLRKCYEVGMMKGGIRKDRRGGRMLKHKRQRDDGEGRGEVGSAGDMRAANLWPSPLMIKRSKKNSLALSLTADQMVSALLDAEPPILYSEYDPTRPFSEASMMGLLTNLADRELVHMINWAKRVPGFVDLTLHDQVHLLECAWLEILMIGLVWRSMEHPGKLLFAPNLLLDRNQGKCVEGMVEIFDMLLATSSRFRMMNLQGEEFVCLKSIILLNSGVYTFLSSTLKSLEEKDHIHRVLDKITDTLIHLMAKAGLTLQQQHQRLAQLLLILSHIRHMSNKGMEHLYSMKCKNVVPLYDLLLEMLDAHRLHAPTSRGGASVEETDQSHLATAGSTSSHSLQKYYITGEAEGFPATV
In short: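 VM7Luc4E2 ER transactivation, luciferase bioluminescence after 24 h, using medium pre-incubated 2 h with S9-free alginate microspheres. Concentrations 0.002–200 uM; gain of signal fitted relative to 17beta-estradiol.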

[3] = CCTE_Deisenroth_AIME_384WELL_CTox_Inactive: Cytotoxicity Assessment (CTOX) in CCTE's 384-well Estrogen Receptor Transactivation Assay without AIME metabolic competence (metabolism negative), Deisenroth Lab (AID 2284039; active = hit-call score of the fitted dose curve at least 0.9, where 1 is the maximum;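 note: cell viability via live-cell protease substrate cleaved to fluorescent probe; cells exposed 24 h to medium preincubated 2 h with alginate-water beads without S9; loss of fluorescence signal means loss of viability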)
In short: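 VM7Luc4E2 cells, metabolism-negative arm: test chemicals (0.002–200 uM, 10 points) pre-incubated 2 h with alginate-water microspheres, then medium transferred to cells for 24 h. Viability read as protease-substrate cleavage to fluorescent probe; loss-of-signal, bidirectional fitting.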

[4] = biological target: Estrogen receptor (Homo sapiens) (UniProt P03372); experiment: CCTE_Deisenroth_AIME_384WELL_LUC_Shift: CCTE's 384-well Estrogen Receptor Transactivation Assay with AIME metabolic competence data shift (ERTA luciferase; difference in metabolism positive and negative), Deisenroth Lab (AID 2284041);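 note: shift is response with S9 minus without S9 so positive means metabolism raised ER signal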
In short: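 Test chemicals (0.002–200 uM, 10-point) were pre-incubated 2 h with alginate microspheres containing phenobarbital/beta-naphthoflavone-induced male Sprague Dawley rat liver S9 or water, then medium was transferred to VM7Luc4E2 cells for 24 h luciferase readout; shift = S9-positive minus S9-negative normalized response.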

[5] = CCTE_Shafer_MEA_acute_synchrony_index: CCTE's Neural Acute Assay for Synchrony, Shafer Lab (AID 2284027);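 note: network synchrony index of spontaneous spiking in primary rat cortical neurons on MEAs; fitted for loss of signal so actives lower synchrony relative to DMSO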
In short: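 The synchrony index is taken as percent change per well between a 40 min baseline and a 40 min recording with compound (0.03–40 uM), at 37C. Rat cortical cultures on multiwell MEAs at DIV 13 or 15, spike threshold 8× rms noise.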

DIO2 (gene 1734) = experiment: CCTE_GLTED_hDIO2: CCTE's human Deiodinase 2 (DIO2) Inhibition Assay, Great Lakes Toxicology and Ecology Division (GLTED) Lab (AID 2284050; active = hit-call score of the fitted dose curve at least 0.9, where 1 is the maximum)
In short: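 Iodide released by human deiodinase 2 over 3 h with test chemical, measured spectrophotometrically via Sandell-Kolthoff cerium/arsenic reaction. Run n=3; inhibition referenced to DMSO.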

DIO3 (gene 1735) = experiment: CCTE_GLTED_hDIO3: CCTE's human Deiodinase 3 (DIO3) Inhibition Assay, Great Lakes Toxicology and Ecology Division (GLTED) Lab (AID 2284055; active = hit-call score of the fitted dose curve at least 0.9, where 1 is the maximum;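 note: potency is for inhibition seen as loss of released iodide signal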)
In short: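 Inhibition is read as reduced iodide release, measured spectrophotometrically by the Sandell-Kolthoff cerium/arsenic reaction. Adenovirus-expressed human DIO3 enzyme is exposed to chemical for 3 h, n=3 plates. Iodinated chemicals, nitrite, iron or thiocyanate may interfere.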

[6] = CCTE_Shafer_MEA_dev_active_electrodes_number: CCTE's Neural Network Formation Assay for Number of Active Electrodes, Shafer Lab (AID 2284040; active = hit-call score of the fitted dose curve at least 0.9, where 1 is the maximum)
In short: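 Counts electrodes per well firing at least 5 spikes/min, recorded on days 5, 7, 9 and 12 in rat cortical cultures dosed continuously from plating (treatment refreshed DIV 5, 9). Value is the area under the curve over recordings, fitted downward relative to DMSO.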

[7] = CCTE_Shafer_MEA_dev_bursting_electrodes_number: CCTE's Neural Network Formation Assay for Number of Bursting Electrodes, Shafer Lab (AID 2284043; active = hit-call score of the fitted dose curve at least 0.9, where 1 is the maximum)
In short: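 Number of electrodes reaching ≥1 burst every 2 min was recorded at DIV 5, 7, 9 and 12 and collapsed as trapezoidal area under the curve. Cultures were rat cortical neurons on MEA plates, dosed continuously from plating with medium and treatment refreshed on DIV 5 and 9.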

[8] = CCTE_Shafer_MEA_dev_per_burst_interspike_interval: CCTE's Neural Network Formation Assay for Burst Interspike Interval, Shafer Lab (AID 2284044);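 note: mean spike spacing inside bursts as AUC over recordings on days 5 7 9 12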
In short: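 Developmental network-formation MEA in primary rat cortical cultures with exposure spanning days 0–12. Within-burst ISI is averaged per well and integrated across recording days by area under the curve, with DMSO as negative control baseline.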

[9] = CCTE_Shafer_MEA_dev_burst_duration_mean: CCTE's Neural Network Formation Assay for Mean Burst Duration, Shafer Lab (AID 2284045)
In short: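 Mean single-electrode burst duration (first to last spike), averaged over bursting electrodes per well, then integrated as area-under-curve across recordings at days 5, 7, 9 and 12. Rat cortical cultures on MEAs, compound present from plating, refreshed at feeds.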

[10] = CCTE_Shafer_MEA_dev_interburst_interval_mean: CCTE's Neural Network Formation Assay for Mean Interburst Interval, Shafer Lab (AID 2284046);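 note: well-mean interburst interval of bursting electrodes as AUC over four recording days; curve fitted for decrease in interburst interval relative to DMSO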
In short: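 Recordings on days 5, 7, 9 and 12 give well-mean interburst interval across actively bursting electrodes, summarized as area under the curve. Cultures: rat cortical neurons, continuous exposure from day 0, compound renewed at feeds; decrease analyzed versus DMSO.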

[11] = CCTE_Shafer_MEA_dev_inter_network_spike_interval_mean: CCTE's Neural Network Formation Assay for Mean Inter-network Spike Interval, Shafer Lab (AID 2284047)
In short: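 Primary rat cortical neurons on 16-electrode MEA wells, exposed from plating day 0 through DIV 12, compound renewed at DIV 5 and 9 media changes. Mean interval between network-spike peaks recorded DIV 5, 7, 9, 12; collapsed as trapezoidal AUC, fitted downward versus DMSO.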

[12] = CCTE_Shafer_MEA_dev_network_spike_peak: CCTE's Neural Network Formation Assay for Mean Number of Electrodes in Network Spike, Shafer Lab (AID 2284049);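 for AC50: fitted for loss of signal meaning fewer electrodes in network spikes than DMSO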
In short: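 Rat cortical primary culture, 1.5 x 10^5 cells/well, 48-well MEA (16 electrodes/well). Dosing day 0 through DIV 12, full media/compound exchange DIV 5, 9. AxIS adaptive spike detection; AUC over days 5/7/9/12; loss-of-signal vs DMSO.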

[13] = CCTE_Shafer_MEA_dev_spike_duration_mean: CCTE's Neural Network Formation Assay for Mean Spike Duration, Shafer Lab (AID 2284051);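 note: mean network spike duration pooled as area under curve over DIV 5 to 12 recordings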
In short: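 Primary rat cortical neurons on 16-electrode MEA wells (PEI-coated, laminin in plating drop), exposed from plating through DIV 12 with compound renewed at DIV 5 and 9. Mean network-spike duration recorded DIV 5, 7, 9, 12; trapezoidal AUC across days, DMSO baseline.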

[14] = CCTE_Shafer_MEA_dev_network_spike_duration_std: CCTE's Neural Network Formation Assay for Standard Deviation of Network Spike Duration, Shafer Lab (AID 2284052);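 note: hits are decreases in network spike duration SD versus DMSO vehicle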
In short: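 Primary rat cortical neurons on PEI-coated 16-electrode MEA wells, exposed from plating day 0 through day 12 with compound renewed at DIV 5 and 9. Network spike duration SD recorded on days 5, 7, 9, 12, collapsed as trapezoidal AUC; loss-of-signal fit versus DMSO.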

[15] = CCTE_Shafer_MEA_dev_per_network_spike_spike_percent: CCTE's Neural Network Formation Assay for Percent of Spikes in a Network Spike, Shafer Lab (AID 2284054)
In short: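 Metric: fraction of spikes falling in a 0.05 s window at network-spike peaks. Recordings were made on days 5, 7, 9 and 12 and collapsed by trapezoidal AUC. Cultures were rat cortical neurons on MEA plates, dosed continuously from plating, re-dosed at media changes.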

[16] = CCTE_Shafer_MEA_dev_LDH: CCTE's Lactate Dehydrogenase Assay for Cytotoxicity in the Neural Network Formation Assay, Shafer Lab (AID 2284068; active = hit-call score of the fitted dose curve at least 0.9, where 1 is the maximum;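 note: exposure for twelve days from plating with re-dosing on DIV 5 and 9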)
In short: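 Primary rat cortical neurons were plated on PEI/laminin MEA plates and exposed from day 0 for twelve days, with compound renewed at DIV 5 and 9. Cytotoxicity was determined by spectrophotometric LDH assay relative to DMSO.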

Measured: AC50

CC(C)CCCCCCCOC(=O)CCCCC(=O)OCCCCCCCC(C)C
inactive: [1]

Cn1c(=O)cc(Oc2ccc(F)cc2F)c2cnc(NCC(C)(C)O)nc21
active: [4] 79.3 µM
inactive: [1] | [2] | [3]

CCOC(=O)c1ccc(C2CCC(NC[C@H](O)COc3ccc(O)c(NS(C)(=O)=O)c3)CC2)cc1 (some centres undefined)
active: [5] 28.8 µM | [1] 100 µM | [3] 128 µM | DIO2 (gene 1734) 105 µM | DIO3 (gene 1735) 126 µM

On1ccccc1=S
inactive: [5] | [1] | [3]

O=c1n(CC2CO2)c(=O)n(CC2CO2)c(=O)n1CC1CO1 (centres undefined)
active: [1] 136 µM | [3] 100 µM
inactive: [2]

CCCCC(CC)COC(=O)CCCCCCCCC(=O)OCC(CC)CCCC (centres undefined)
inactive: [5]

O=C(O)c1cccc(Oc2ccccc2)c1
inactive: [1] | [2] | [4]
active: [3] 0.000708 µM

O=P(OC(CCl)CCl)(OC(CCl)CCl)OC(CCl)CCl
inactive: [5] | [6] | [7] | [8] | [9] | [10] | [11] | [13] | [14] | [15] | [16]
active: [5] 23 µM | [12] 2.98 µM

Cc1ccc(O)cc1
inactive: [1]

O=C(O)c1cc(N=Nc2ccc(S(=O)(=O)Nc3ccccn3)cc2)ccc1O
active: [1] 100 µM | [3] 49.7 µM
inactive: [5]

CC[C@H]1OC(=O)[C@H](C)[C@@H](O[C@H]2C[C@@](C)(OC)[C@@H](O)[C@H](C)O2)[C@H](C)[C@@H](O[C@@H]2O[C@H](C)C[C@H](N(C)C)[C@H]2O)[C@](C)(O)C[C@@H](C)C(=O)[C@H](C)[C@@H](O)[C@]1(C)O
not listed: [1] | [2] | [3] | [4] | DIO2 (gene 1734) | DIO3 (gene 1735) | [16]
inactive: all other assays above
